Data as given in the supplement of paper PMC10338343.
± gives the standard deviation.

Each sequence was assayed on MILI (PIWIL2) piRISC loaded with piRNA #1 (26 nt) (assay: pre-steady-state target cleavage rate (min^-1); guide: piRNA #1 5'p-UGAGGUAGUAGGUUGUAUAGUAUCCA; MIWI and MILI are mouse PIWI proteins and EfPiwi is from a freshwater sponge; tags in brackets are library labels; higher = faster piRNA-guided slicing of the target). Details: auxiliary factor: 500 nM mouse GTSF1.
Outline: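 Cleave-'n-Seq: a transcribed, DNA-blocked target RNA library (0.1 nM) was mixed with 1 nM active affinity-purified piRISC carrying one synthetic guide, with or without 500 nM GTSF1 partner protein, in HEPES–potassium acetate buffer at 33 °C for 0–8 or 0–960 min. Uncleaved targets were sequenced and normalised to depth and to weakly complementary targets. Three trials were pooled, and k3 was capped at 0.0001 min^-1. The pre-steady-state cleavage rate came from a burst-and-steady-state fit.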

Sequence | pre-steady-state target cleavage rate
GGAGACCUAUGAAUACAACCUACUACACUCA | 0.00526 ± 0.0026
GGAGACCUUACUAUACAACCUACUACUCA | 0.216 ± 0.025
GGAGACCUAUGAUAACAACCUACUACCUCA [g2:g16:cont:t1A] | 0.00406 ± 0.003
GGAGACGUUACUAUACAACCUACUUCCUCA | 0.0496 ± 0.013
GGAGUCGAUACUUUACAACCUACUACCUCA | 0.185 ± 0.009
GGAGAGGAUACUAUACUACCUACAACCUCA | 0.102 ± 0.0092
GGAGACGAUACUAAACAACGUACUACCUCA | 0.017 ± 0.0026
GGAGACCUAUGAUAACAACCUACUACCUCG [g2:g16:cont:t1G] | 0.00536 ± 0.0027
GGAGACCUAACUAUACUACCUACUAGCUCA | 0.0708 ± 0.021
GGAGACCUUACUUUACAACGUACUACCUCA | 0.0199 ± 0.0047
GGAGACCUAACUAUACAACGUACAACCUCA | 0.0148 ± 0.005
GGAGACCUUACUAUUCAACCUACUACCUGA | 0.0942 ± 0.014
GGAGACCUAUGAUAUGUACCUACUACGAGA [g5:g13:cont:t1A] | < 0.0001
GGAGACCUAUCUAUACCACCUACUACCUCA | 0.095 ± 0.017
GGAGACGAUUGUAUACAACCUACUACCUCA | 0.0734 ± 0.0068
GGAGACCUAUGUAUACAACCUACUACAUCA | 0.0269 ± 0.0059
GGAGACCUAACUAUACAACCUACAUACCUCA | 0.0941 ± 0.018
GGAGACCUAUGAUAUGUUCCUACGUACCUCA | < 0.0001
GGAGACCUAACUAUACAUCGUACUACCUCA | 0.0246 ± 0.0074
GGAGACCUAUGAUAUCAAGCUACUACCACA | 0.00606 ± 0.0028

Sequence | pre-steady-state target cleavage rate
GGAGACCUUACUAUUGAACCUACUACCUCA | 0.137 ± 0.013
GGAGACCUAUCUUUACAACCUACUAGCUCA | 0.0374 ± 0.0091
GGAGACCUAUCUAUACAUCCUACAACCUCA | 0.165 ± 0.014
GGAGACCAUUCUAUACAACCUACUACCUGA | 0.0973 ± 0.016
GGAGACCAUACUUUACAAGCUACUACCUCA | 0.199 ± 0.017
GGAGACCAUACUAUACAACCUACUACCUACA | 0.16 ± 0.018
GGAGACCUAUCUAACAACCUACUACCUCA | 0.0222 ± 0.0049
GGAGACCUAUGUAUACAACCUACUACCUCC [g2:g19:cont:t1C] | 0.0539 ± 0.0077
GGAGACCUUACUUUAGAACCUACUACCUCA | 0.13 ± 0.01
GGAGUGGAUAGAUUACAACCUACUACCUCA | 0.0915 ± 0.01
GGAGACGAUACUAUAGUUCCUACUACCUCA | 0.161 ± 0.012
GGAGACCUUACUAAACUACCUACUACCUCA | 0.104 ± 0.013
GGAGACCUUUCUAUUCAACCUACUACCUCA | 0.0926 ± 0.012
GGAGAGGAUACAAUUCAACCUACUACCUCA | 0.174 ± 0.012
GGAGACCUAUGUGUACAACCUACUACCUCA | 0.0178 ± 0.0035
GGAGACCUAUCUAUACAACCUACUAUCCUCA | 0.193 ± 0.023
GGAGACCUAUGAAUACAAGCUACUACGUCA | 0.0102 ± 0.003
GGAGACCUAACUAUACAACCUACUAACUCA | 0.1 ± 0.03
GGAGACCUAAGUAUACAACCUACUACCUCA | 0.0701 ± 0.0097
